# Results from PubChem BioAssay (NCATS).
# Records with an inconclusive call do not appear. A number with no mark means an inactive call. The source made the active and inactive calls. Calls follow the shape of the dose curve; as a rule, active = well fitted inhibition curve with a large enough effect; inconclusive = small, poorly fitted or top-dose-only effect; inactive = flat fitted curve, though single readings scatter.
# Target: Calcium and integrin-binding protein 1 (Homo sapiens) (UniProt Q99828)
# Experiment: Primary qHTS for Identification of Calcium Integrin Binding Protein 1 (CIB1) Competitor (AID 1508620);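 also: GST tagged CIB1 binding a fluorescein labelled alphaIIb integrin peptide tracer; top concentration of the series differs between compounds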
# Settings: CIB1-GST / FITC-alphaIIb peptide fluorescence polarization; series mostly up to 114 µM; activity change, negative = inhibition: at the top concentration
# Method in brief: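 Fluorescence polarization competition: CIB1-GST (1 uM final) preincubated with compound 15 min at room temperature, then FITC-labeled alphaIIb peptide (100 nM final) added for another 15 min. Polarization read at Ex 480/Em 540.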
# % is scaled to controls: 0 for no effect and ±100 for the full control effect.
# Chain of Calcium and integrin-binding protein 1 (Homo sapiens) (Q99828 whole entry, looked up): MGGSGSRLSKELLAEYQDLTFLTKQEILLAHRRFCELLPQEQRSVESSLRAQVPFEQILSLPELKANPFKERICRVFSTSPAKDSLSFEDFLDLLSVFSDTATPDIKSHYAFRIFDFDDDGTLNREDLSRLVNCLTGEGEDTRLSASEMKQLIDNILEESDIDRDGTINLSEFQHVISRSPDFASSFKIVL
Structure (SMILES),"activity change, negative = inhibition [%]",Potency
CC(C)(C)OC(=O)N1CCN(c2ccc(NCc3ncc(-c4ccc(C#N)cc4)o3)cc2)CC1,-0.676,–
N#Cc1nc(Nc2ccc(C(F)(F)F)cc2)nc(NC2CCCC2)n1,-0.681,–
Cc1ccc(NS(=O)(=O)c2ccc(N3CCCC3=O)cc2)cc1C,4.41,–
COc1cccc(C2c3c(ncn(Cc4cccs4)c3=N)Oc3ccc4ccccc4c32)c1 (stereo not given),5.93,–
N#Cc1nc(Nc2cc(F)cc(F)c2)c2ncn(CCN3CCCC3)c2n1,6.34,–
CCOc1ccccc1-c1nnc2n1N=C(c1ccc(OC)cc1)CS2,3.14,–
O=C(Nc1nnc(-c2ccncc2)s1)Nc1ccc(Cl)cc1F,4.95,–
O=C(O)CN1C(=O)N/C(=C\c2cccn2-c2ccc(P(=O)(O)O)cc2)C1=O,-3.35,–
N#Cc1nc(-c2cccc3ccccc23)oc1N,3.27,–
Cc1noc(C)c1-c1ccc2ncnc(NCc3ccc(C(F)(F)F)o3)c2c1,-0.457,–
CCOc1ccccc1-c1nnc2n1N=C(c1c(OC)cccc1OC)CS2,5.07,–
Cc1ccc(S(=O)(=O)N2CCN(c3nc(-c4ccco4)nc4ccccc34)CC2)cc1,1.71,–
O=C(Nc1cccc(Cc2ccccc2)c1)c1ccc(-c2cccc([N+](=O)[O-])c2)o1,3.13,–
Cc1sc(NC(=O)Cc2ccc3c(c2)OCO3)nc1-c1ccc2c(c1)CCN2,4.34,–
COc1cc(Cn2ncc3c4sc(C)cc4n(C)c3c2=O)cc(OC)c1,5.15,–
COc1ccc(C2=Nn3c(nnc3-c3ccccc3OC)SC2)cc1OC,-0.827,–
NC(=O)c1ccc(-c2noc(-c3ccccc3F)n2)cc1,1.67,–
O=S(=O)(NCC1CN(S(=O)(=O)c2ccc3c(c2)OCCO3)C1)c1c(F)cccc1F,0.53,–
C=CCNc1oc(-c2cccc(F)c2)nc1C#N,-12.7,–
Cc1cc(C)nc(NC(=S)N2CCN(c3nccs3)CC2)c1,–,inactive

Structure (SMILES),"activity change, negative = inhibition [%]",Potency
FC(F)(F)c1ccccc1-c1nc(NCc2ccc(Cl)cc2)c2ccccc2n1,0.567,–
COc1ccc(C2=Nn3c(nnc3-c3ccc(OC)c(OC)c3)SC2)cc1OC,1.49,–
Nc1cccc(-c2ccc(NC(=O)c3cccs3)cn2)c1,-3.82,–
COc1ccc(C2c3c(nc(CCCc4ccccc4)[nH]c3=O)Oc3ccc4ccccc4c32)cc1OC (stereo not given),3.94,–
O=S(=O)(Nc1cccc2cccnc12)c1ccc(Br)s1,-13.8,–
CN(Cc1cncn1C)c1ncnc2ccc(-c3ccc4c(c3)OCO4)cc12,-10.1,–
CC(=O)Nc1sc2c(c1-c1ccc(C(N)=O)cc1)CCNC2,-3.23,–
FC(F)(F)c1ccccc1-c1nc(NCC#Cc2cccnc2)c2ccccc2n1,-7.09,–
O=C(NCCCCc1ccccc1)C1CCN(c2nc(-c3ccc(Br)cc3)cs2)CC1,3.8,–
S=C(NCCCc1cnc[nH]1)NCCCN(Cc1ccc(Cl)cc1)c1ccc(Br)cn1,-8.46,–
COc1ccc(NC(=O)c2cnn3c(C)cc(C)nc23)cc1F,6.7,–
Cc1csc(CNc2ncnc3cc(-c4ccc5c(c4)OCO5)ccc23)n1,-0.0285,–
COc1ccc(C2=Nn3c(nnc3-c3ccccc3O)SC2)cc1OC,-9.78,–
O=S(=O)(Nc1cccc2ccccc12)c1ccc(NCc2ccc(Br)cc2O)cc1,2.24,–
Cc1cc2c(s1)c1cnn(Cc3cccc(F)c3F)c(=O)c1n2C,0.349,–
FC(F)(F)c1ccccc1-c1nc(NCc2ccc(-c3ccc(Cl)c(Cl)c3)cc2)c2ccccc2n1,2.96,–
COc1cc(-c2ccc3ncnc(NCCc4cnc[nH]4)c3c2)cc(OC)c1OC,-3.32,–
O=C(O)c1ccc2c(c1)C(=O)N([C@H](Cc1c[nH]c3ccccc13)C(=O)O)C2=O,-0.105,–
COC(=O)c1ccccc1-c1ccc(/C=c2\sc3nc4cc(Br)cnc4n3c2=O)o1,82.8,–
CC(C)(C)CNc1ncnc2ccc(-c3ccc(C(=O)O)o3)cc12,-12.2,–
